Laboratory results taken from PubChem BioAssay (Tox21).
Results filed as inconclusive are left out. The source made the active and inactive calls. Unless noted, calls follow the shape of the dose curve; as a rule, active = well fitted curve in the direction sought with a large enough effect in the repeat runs; inconclusive = weak or mixed curves; inactive = no such curve, though single readings can be large; an effect the other way counts as inactive or inconclusive.

Assays:
[1] = qHTS assay to identify small molecule HDAC inhibitors - cell viability counter screen (AID 1259365); also: series mostly up to about 92 µM; nearly all actives have a fitted effect of over 50% in size
Method in brief: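 Luminescence from CellTiter-Glo, developed 30min at room temperature, reports viability of wild-type HCT-116 cells treated 2hr with compounds at 37 C and 5% CO2 after overnight plating.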

[2] = qHTS assay to identify small molecule agonists of the sonic hedgehog signaling (Shh) pathway - cell viability counter screen (AID 1259366); also: nearly all actives have a fitted effect of over 50% in size
Method in brief: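 Cytotoxicity counter screen run in the same wells as the Shh reporter assay. NIH/3T3 cells carrying a Gli1 response element–driven luciferase were treated with DMSO-dissolved compounds for 24hr, and live-cell protease activity was measured with CellTiter-Fluor.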

[3] = qHTS assay to identify small molecule antagonists of the sonic hedgehog signaling (Shh) pathway - cell viability counter screen (AID 1259367); also: nearly all actives have a fitted effect of over 55% in size
Method in brief: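 Using CellTiter-Fluor, viability of Gli1-Luc reporter 3T3 cells is read by fluorescence in the wells used for the Shh luciferase assay. Treatment lasts 23 hr with conditioned medium, then reagent 1 hr at 37C.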

[4] = qHTS assay to identify small molecule agonists of the sonic hedgehog signaling (Shh) pathway (AID 1259368; calls by dose curve;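 also: NIH/3T3-derived 3T3Gli1-Luc cells carrying a stable Gli1-driven firefly luciferase reporter; series mostly up to about 92 µM; nearly all actives have a fitted effect of over 15% in size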)
Method in brief: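 3T3Gli1-Luc (NIH/3T3 clone, stable Gli1-Luc); 4 hr pre-incubation, then cpd in DMSO 24 hr, 37 C/5% CO2; luciferase reagent 30 min RT; luminescence.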

[5] = target: Estrogen receptor beta (Homo sapiens) (UniProt Q92731); assay: qHTS assay to identify small molecule agonists of the estrogen receptor beta (ER-beta) signaling pathway (AID 1259377; active = well fitted activation curve with a large enough effect in the signal ratio in the repeat runs, not every such curve was filed as active; the % refers to the signal ratio)
Estrogen receptor beta (Homo sapiens), sequence (Q92731 whole entry, looked up): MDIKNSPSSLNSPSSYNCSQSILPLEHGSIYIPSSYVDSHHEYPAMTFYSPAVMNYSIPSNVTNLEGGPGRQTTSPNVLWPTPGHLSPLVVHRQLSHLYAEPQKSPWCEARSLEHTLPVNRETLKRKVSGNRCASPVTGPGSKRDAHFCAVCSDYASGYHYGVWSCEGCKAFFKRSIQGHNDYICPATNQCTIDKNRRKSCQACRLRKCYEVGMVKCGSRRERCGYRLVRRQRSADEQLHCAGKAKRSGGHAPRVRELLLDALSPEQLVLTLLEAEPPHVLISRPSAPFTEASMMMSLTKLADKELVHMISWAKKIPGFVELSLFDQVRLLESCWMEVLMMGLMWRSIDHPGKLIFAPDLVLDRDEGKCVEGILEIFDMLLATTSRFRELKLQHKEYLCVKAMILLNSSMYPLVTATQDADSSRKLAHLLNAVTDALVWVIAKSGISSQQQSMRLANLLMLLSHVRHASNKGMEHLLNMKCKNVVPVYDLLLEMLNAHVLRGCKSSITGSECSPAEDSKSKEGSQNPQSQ
Method in brief: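 HEK293T ER-beta-UAS-bla; 2% charcoal-stripped FBS; cells pre-incubated 6 hr, compound 16 hr, 37C/5% CO2; LiveBLAzer B/G FRET substrate 2 h RT; fluorescence intensity read.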

[6] = target: Estrogen receptor beta (Homo sapiens) (UniProt Q92731); assay: qHTS assay to identify small molecule antagonists of the estrogen receptor beta (ER-beta) signaling pathway (AID 1259378; active = well fitted inhibition curve with a large enough effect in the signal ratio in the repeat runs, not every such curve was filed as active; the % refers to the signal ratio)
Method in brief: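 Antagonist mode: compounds added to beta-lactamase reporter HEK293T ER-beta-UAS cells stimulated with E2 (1nM final), 16 hr at 37C. LiveBLAzer B/G FRET substrate, 2 hours room temperature, fluorescence read-out.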

[7] = qHTS assay to identify small molecule agonists of the androgen receptor (AR) signaling pathway in the presence of an antagonist - cell viability counter screen (AID 1259379);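 also: MDA-kb2 human breast cancer cells carrying an MMTV luciferase reporter; series mostly up to about 92 µM; nearly all actives have a fitted effect of over 25% in size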
Method in brief: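 Cells: MDA-kb2 (MMTV-luc, AR and GR elements), 3,000/well, 5 hr settle. Added: nilutamide 3.0uM final, then compounds (15 conc.). Incubation: 16 hr, 37C, no CO2. Read-out: CellTiter-Fluor, 1 hr, fluorescence.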

[8] = qHTS assay to identify small molecule agonists of the estrogen receptor beta (ER-beta) signaling pathway - cell viability counter screen (AID 1259380); also: nearly all actives have a fitted effect of over 30% in size
Method in brief: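 HEK293T ER-beta-UAS-bla; 2% CS-FBS; 6 hr pre-plate, 16 hr cpd at 37C/5% CO2; LiveBLAzer read first, then CellTiter-Glo 30 min RT, luminescence.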

[9] = target: Androgen receptor (Homo sapiens) (UniProt P10275); assay: qHTS assay to identify small molecule agonists of the androgen receptor (AR) signaling pathway in the presence of an antagonist (AID 1259381; calls by dose curve; also: nearly all actives have a fitted effect of over 15% in size)
Androgen receptor (Homo sapiens), sequence (P10275 whole entry, looked up): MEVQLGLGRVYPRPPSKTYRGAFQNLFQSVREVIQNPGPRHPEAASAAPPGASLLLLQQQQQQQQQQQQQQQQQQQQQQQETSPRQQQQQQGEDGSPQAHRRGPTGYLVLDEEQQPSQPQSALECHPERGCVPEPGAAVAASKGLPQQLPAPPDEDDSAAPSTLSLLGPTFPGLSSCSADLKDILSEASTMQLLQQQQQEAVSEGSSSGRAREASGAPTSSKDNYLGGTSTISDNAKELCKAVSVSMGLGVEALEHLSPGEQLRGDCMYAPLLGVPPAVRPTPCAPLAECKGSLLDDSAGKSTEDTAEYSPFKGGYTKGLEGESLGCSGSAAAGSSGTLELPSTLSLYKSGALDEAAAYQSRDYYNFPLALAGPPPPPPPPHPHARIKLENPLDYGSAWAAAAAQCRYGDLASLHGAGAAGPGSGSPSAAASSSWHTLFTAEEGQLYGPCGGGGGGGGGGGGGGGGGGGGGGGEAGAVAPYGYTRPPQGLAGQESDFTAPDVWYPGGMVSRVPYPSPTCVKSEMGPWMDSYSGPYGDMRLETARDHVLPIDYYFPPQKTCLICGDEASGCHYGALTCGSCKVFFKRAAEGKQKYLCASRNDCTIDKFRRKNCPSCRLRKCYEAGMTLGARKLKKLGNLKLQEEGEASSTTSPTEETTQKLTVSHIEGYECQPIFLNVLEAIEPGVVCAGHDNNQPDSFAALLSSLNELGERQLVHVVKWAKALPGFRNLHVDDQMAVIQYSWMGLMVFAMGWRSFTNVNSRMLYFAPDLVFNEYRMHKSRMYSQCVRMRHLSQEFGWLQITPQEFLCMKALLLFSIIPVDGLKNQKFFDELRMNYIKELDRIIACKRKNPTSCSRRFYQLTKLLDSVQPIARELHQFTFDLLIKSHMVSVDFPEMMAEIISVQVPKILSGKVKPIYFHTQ
Method in brief: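 MDA-kb2 cells, 3,000/well, rested 5hr at 37C/0% CO2 → nilutamide 3.0uM final or buffer → compounds, 15 conc. → 16hr at 37C → ONE-Glo, 30min RT → luminescence.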

[10] = qHTS assay to identify small molecule antagonists of the sonic hedgehog signaling (Shh) pathway (AID 1259369; calls by dose curve; also: nearly all actives have a fitted effect of over 45% in size)
Method in brief: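 3T3Gli1-Luc, conditioned-medium-stimulated, 24hr cpd, 37C/5% CO2; Gli1-driven firefly Luc luminescence after 30min RT with luciferase reagent. Cells plated 4hr before cpd.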
% is scaled to controls: 0 for no effect and ±100 for the full control effect.

CCCCCCCCCCCCCCCCI
inactive: activity change, negative = cytotoxicity [1] -1.08% [at 19 µM] | viability change, negative = cytotoxic [2] 5% [at 19 µM] | viability change, negative = cytotoxic [3] -1.6% [at 19 µM] | activity change [4] -0.0263% [at 18.9 µM] | activation [5] 0.348% [at 19 µM] | activity, negative = inhibition [6] 2.97% [at 19 µM] | activity change, negative = cytotoxicity [7] -1.43% [at 19 µM] | activity change, negative = cytotoxicity [8] -6.04% [at 19 µM] | activation [9] 0.857% [at 19 µM]

C[CH2][Ge]([Cl])([CH2]C)[CH2]C
inactive: outcome [1] | Potency [2] | Potency [3] | outcome [4] | outcome [6] | Potency [7] | outcome [8]

CCS(=O)(=O)CCn1c([N+](=O)[O-])cnc1C
inactive: outcome [1] | Potency [2] | Potency [3] | outcome [4] | Potency [10] | Potency [7] | outcome [8]

OCCCCCCCl
inactive: outcome [1] | Potency [2] | Potency [3] | outcome [4] | Potency [5] | outcome [6] | Potency [7]

O=c1cc(O)c(Cl)c[nH]1
inactive: outcome [1] | Potency [2] | Potency [3] | outcome [4] | Potency [5] | outcome [6] | Potency [7] | outcome [8]

O=C(O)C(=O)Nc1cccc(-c2nn[nH]n2)c1
inactive: outcome [1] | Potency [2] | Potency [3] | outcome [4] | Potency [10] | Potency [7] | outcome [8]

COc1cc(C=O)ccc1OC(=O)C(C)C
inactive: outcome [1] | Potency [2] | Potency [3] | outcome [4] | Potency [10] | Potency [7] | outcome [8]

CCCCOC(=O)C(=O)OCCCC
inactive: outcome [1] | Potency [2] | Potency [3] | outcome [4] | Potency [10] | Potency [7] | outcome [8]

FC(F)(F)c1ccc(Cl)cc1Cl
inactive: outcome [1] | Potency [2] | Potency [3] | outcome [4] | Potency [10] | Potency [7] | outcome [8]

C=C(C)C(=O)OCCCCCCOC(=O)C(=C)C
inactive: outcome [1] | Potency [2] | Potency [3] | outcome [4] | Potency [10] | Potency [7] | outcome [8]

CC1CCC(C(C)(C)S)C(=O)C1 (centres undefined)
inactive: outcome [1] | Potency [2] | Potency [3] | outcome [4] | outcome [6] | Potency [7] | outcome [8]

CN[C@@H]1[C@H](O)[C@H](NC)[C@H]2O[C@@]3(O)C(=O)C[C@@H](C)O[C@H]3O[C@@H]2[C@H]1O
inactive: outcome [1] | Potency [2] | Potency [3] | outcome [4] | Potency [10] | Potency [7] | outcome [8] | outcome [9]

Nc1cc(Cl)cc(S(=O)(=O)O)c1O
inactive: outcome [1] | Potency [2] | Potency [3] | outcome [4] | Potency [10] | Potency [7] | outcome [8]

O=P(O)(O)OCC(O)CO (centres undefined)
inactive: outcome [1] | Potency [2] | Potency [3] | outcome [4] | Potency [10] | Potency [7] | outcome [8]

CC(=O)c1ccc(OCC(=O)N2CCCCC2)cc1
inactive: outcome [1] | Potency [2] | Potency [3] | outcome [4] | Potency [10] | Potency [7] | outcome [8]

CC(C)COC(=O)CCCCC(=O)OCC(C)C
inactive: outcome [1] | Potency [2] | Potency [3] | outcome [4] | Potency [10] | Potency [7] | outcome [8]

C=C[Si](C)(C)O[Si](C)(C)C=C
inactive: outcome [1] | Potency [2] | Potency [3] | outcome [4] | Potency [10] | Potency [7] | outcome [8]

CC(=O)OC[C@H]1O[C@@H](OC(C)=O)[C@H](OC(C)=O)[C@@H]1OC(C)=O
inactive: outcome [1] | Potency [2] | Potency [3] | outcome [4] | Potency [10] | Potency [7] | outcome [9]

c1ccccc1
inactive: outcome [1] | Potency [2] | Potency [3] | outcome [4] | Potency [10] | Potency [7] | outcome [8]

Cc1oc(=O)oc1CN1CCN(c2cc3c(cc2F)c(=O)c(C(=O)O)c2n3C(C)S2)CC1 (centres undefined)
inactive: outcome [1] | Potency [2] | Potency [3] | outcome [4] | Potency [5] | Potency [7] | outcome [8]

CCCCCCCCOC(C)=O
inactive: outcome [1] | Potency [2] | Potency [3] | outcome [4] | Potency [10] | Potency [7] | outcome [8]

CCCCC(CC)C(=O)OC(C)C (centres undefined)
inactive: outcome [1] | Potency [2] | Potency [3] | outcome [4] | Potency [10] | Potency [7] | outcome [8]

OC(CCN1CCCCC1)(c1ccccc1)c1ccccc1
inactive: outcome [1] | Potency [2] | Potency [3] | outcome [4] | Potency [10] | Potency [7] | outcome [8] | outcome [9]

CC(=O)OC(C)(C)Cc1ccccc1
inactive: outcome [1] | Potency [2] | Potency [3] | outcome [4] | Potency [7]

O=CO
inactive: activity change, negative = cytotoxicity [1] -1.28% [at 8.39 µM] | viability change, negative = cytotoxic [2] 5.23% [at 8.39 µM] | viability change, negative = cytotoxic [3] 1.7% [at 8.39 µM] | activity change [4] -0.175% [at 8.39 µM] | activity change, negative = inhibition [10] 8.06% [at 8.39 µM] | activity change, negative = cytotoxicity [7] 0.727% [at 8.39 µM] | activity change, negative = cytotoxicity [8] 0.536% [at 8.39 µM]

CN(C1CCCCC1)S(=O)(=O)c1ccccc1N
inactive: outcome [1] | Potency [2] | Potency [3] | outcome [4] | Potency [5] | Potency [7]
